This is part of a sample that, as a whole, favours compounds with a hit. Of some 83,000 tested, about 20% had one in any assay.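 Compound tested at a single concentration for 48 hours in 96-well plates; a percent growth value below 10 was scored as active.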 A number with no mark means an inactive call. The source made the active and inactive calls.

Common to all, as to assay: NCI-60 one-dose screen, 48 h (100 = growth as untreated, 0 = no growth, -100 = all killed)
What all share (details): 10 µM unless noted

Assay [1] deals with HCT-15 colon.
For assay [2], the system named is HT29 colon.
Assay [3] deals with SNB-75 CNS.
Assay [4] concerns SNB-19 CNS.
Assay [5] concerns U251 CNS.
The test system of assay [6] is PC-3 prostate.
For assay [7], the system named is SK-MEL-5 melanoma.
In assay [8] the test system is UACC-62 melanoma.
Assay [9] has as its system LOX IMVI melanoma.
The subject of assay [10] is SK-MEL-28 melanoma.
Assay [11] has as its system SK-MEL-2 melanoma.
Assay [12] deals with EKVX NSCLC.
For assay [13], the system named is SN12C renal.
Assay [14] relates to UO-31 renal.
The test system of assay [15] is TK-10 renal.
Assay [16] relates to ACHN renal.
For assay [17], the system named is CAKI-1 renal.
Assay [18] has as its system A498 renal.
Assay [19] deals with CCRF-CEM leukemia.
In assay [20] the test system is MOLT-4 leukemia.

As for `NC(CSC(c1ccccc1)(c1ccccc1)c1ccc2c(c1)OCO2)C(=O)O` (stereo not given), the growth was 25.4% in assay [1]; -5.15% (active) in assay [2]; 30.8% in assay [3]; 37.7% in assay [4]; -7.2% (active) in [5]; 18.7% in assay [6]. The growth in assay [7] is 8.31% (active); in [8], 25.4%; in assay [9] it was 28.5%; in assay [10], 47.4%; in assay [11], -14.6% (active); in [12], 43.4%. Moreover, the growth in [13] is 36.7%; in assay [14] it was 53%; in [15], 69.8%; in assay [16] it was 53%; in assay [17], 37%; in assay [18], 34.3%. For the same compound, the values for the growth in [19] and in assay [20] were -6.86% (active) and 7.18% (active), respectively.

`COc1cc(-c2cc(-c3ccc(Nc4ncnc5cc(Cl)ccc45)cc3)nc(N3CCN(C)CC3)n2)cc(OC)c1OC`: the growth in [1] was 64.4%; in assay [2], 81.7%; in [3], 49.5%; in assay [4], 102%; in assay [5], 106%; in [6], 82.2%. In addition, the growth in assay [7] is 74.5%; in [8] it was 97%; in assay [9], 86.2%; in [10] it was 86.6%; in assay [11], 93.4%; in assay [12] it was 102%. Further, the growth was 88.6% in assay [13]; 23.4% in assay [14]; 136% in [15]; 75.4% in [16]; 91% in assay [17]; 102% in assay [18]. For the same compound, the growth in assay [19] is 52.5%; in assay [20] it was 58.1%.

For the compound `CC(=O)Nc1c(Cl)cc(Cl)c2c1Cc1cc([N+](=O)[O-])ccc1-2`, the growth is 89.7% in [1]; 81.4% in assay [2]; 58% in assay [3]; 99.8% in assay [4]; 74.3% in assay [5]; 81.2% in [6]. For the same compound, the growth was 103% in assay [7]; 102% in [8]; 76.8% in [9]; 100% in [10]; 105% in assay [11]; 59.4% in [12]. Further, the growth in [13] was 80.3%; in assay [14] it was 91.1%; in assay [15], 99.4%; in assay [16], 82.3%; in [17], 84.5%; in [18], 102%. The results for the growth in [19] and in assay [20] were 89.7% and 87%, respectively.

Regarding `COc1cc(/C=C\c2cc(/C=C\c3ccc(O)c(OC)c3)n(C(=O)CNc3ccc(Cl)cc3)n2)ccc1O`, the growth was 11.3% in assay [1]; 15.8% in [2]; 25.5% in assay [3]; 45.6% in assay [4]; 16.1% in assay [5]; 33.9% in assay [6]. Further, the growth in [7] was 15.9%; in assay [8], 10.9%; in assay [9] it was 11.2%; in assay [10], 49.5%; in assay [11], 9.05% (active); in [12], 42.2%. Also, the growth is 22.5% in [13]; 15.9% in [14]; 47.2% in assay [15]; 23.6% in [16]; 29.3% in assay [17]; 44.5% in assay [18]. Also, the growth in assay [19] is 10%; in assay [20] it was 8.25% (active).

Turning to `O=C(CCCCCCN1CC(=O)N2[C@@H](C3CCCCC3)c3[nH]c4ccccc4c3C[C@H]2C1=O)NO`, the growth in [1] is 115%; in [2], 58.9%; in [3], 38.1%; in assay [4], 74.6%; in [5], 70.2%; in assay [6], 62.7%. The growth in [7] is 66%; in assay [8], 35.3%; in assay [9] it was -3.25% (active); in assay [10] it was 60.7%; in [11] it was 69.2%; in assay [12], 77.7%. Moreover, the growth in assay [13] was -97.1% (active); in [14], 84.8%; in assay [15] it was 48.5%; in assay [16], 88.7%; in [17], 70.8%; in assay [18], 82.1%. The figures for the growth in assay [19] and in assay [20] were 26.5% and 10.3%, respectively.

Take `Cn1cc(-c2csc(-c3cn(C)c4ccc(Br)cc34)n2)c2cnccc21`: the growth in [1] was -78.6% (active); in [2], -76.2% (active); in [3] it was -93.6% (active); in assay [4] it was -86.9% (active); in assay [5], -80.4% (active); in assay [6], -74.9% (active). Moreover, the growth in [7] is -55.7% (active); in assay [8], -78% (active); in assay [9], -92.1% (active); in assay [10] it was -96% (active); in assay [11] it was 47.7%; in assay [12] it was -79.1% (active). Further, the growth in assay [13] was -91.5% (active); in assay [14] it was -89.9% (active); in assay [15], -75.7% (active); in assay [16], -99.5% (active); in assay [17], -82.2% (active); in assay [18], 68.7%. The values for the growth in assay [19] and in [20] were -38.1% (active) and -58.9% (active), respectively.

`Cc1cscc(C)c1=S`: the growth in assay [1] was 9.4% (active); in [2], 19.5%; in [3], 108%; in assay [4] it was 100%; in [5], 80%; in [6], 77%. For the same compound, the growth in assay [7] is 90.2%; in [8] it was 90%; in [9], 70.4%; in [10], 120%; in assay [11], 11.9%; in [12], 110%. In addition, the growth in [13] was 87.5%; in assay [14], 70.5%; in assay [15], 92.4%; in assay [16], -5.99% (active); in assay [17], 51.2%; in assay [18], 128%. For the same compound, the growth was 91.1% in [19] and 81.2% in assay [20].

With `O=C(Nc1ccccc1)c1sc(-c2ccccc2)cc1O`, the growth in assay [1] was 97.4%; in assay [2], 107%; in assay [3], 82.6%; in assay [4] it was 101%; in assay [5] it was 98.5%; in assay [6], 95.2%. In addition, the growth in assay [7] was 83.7%; in [8] it was 67%; in assay [9] it was 109%; in assay [10], 84.4%; in [11], 105%; in assay [12], 86.7%. Also, the growth in [13] was 105%; in assay [14], 86.5%; in assay [15] it was 118%; in [16] it was 93.1%; in assay [17], 90.6%; in assay [18], 94.6%. For the same compound, the growth is 96.7% in assay [19] and 95.2% in assay [20].

(Values after PubChem BioAssay (NCI).)
